Measurements reported in PubChem BioAssay AID2778 (National Center for Advancing Translational Sciences (NCATS), 2010).
Results filed as inconclusive are left out. Values without a mark were called inactive. Calls of active or inactive are those of the source. Calls come from the whole dose curve; as a rule, active = well fitted inhibition curve with a large enough effect; inconclusive = small, poorly fitted or top-dose-only effect, or effect the other way; inactive = flat fitted curve, though single readings scatter.

These molecules were tested against Menin (Homo sapiens) (UniProt O00255) (assay: Confirmation of Inhibitors Targeting the Menin-MLL Interaction in MLL Related Leukemias: Confirmation in an HTRF (commercial TR-FRET) Assay using His-tagged menin and biotin-labeled MLL peptide). Conditions: His-menin / biotin-MLL peptide binding; series mostly up to 126 µM; activity change, negative = inhibition: at the top concentration.
Sequence of Menin (Homo sapiens) (O00255 whole entry, looked up): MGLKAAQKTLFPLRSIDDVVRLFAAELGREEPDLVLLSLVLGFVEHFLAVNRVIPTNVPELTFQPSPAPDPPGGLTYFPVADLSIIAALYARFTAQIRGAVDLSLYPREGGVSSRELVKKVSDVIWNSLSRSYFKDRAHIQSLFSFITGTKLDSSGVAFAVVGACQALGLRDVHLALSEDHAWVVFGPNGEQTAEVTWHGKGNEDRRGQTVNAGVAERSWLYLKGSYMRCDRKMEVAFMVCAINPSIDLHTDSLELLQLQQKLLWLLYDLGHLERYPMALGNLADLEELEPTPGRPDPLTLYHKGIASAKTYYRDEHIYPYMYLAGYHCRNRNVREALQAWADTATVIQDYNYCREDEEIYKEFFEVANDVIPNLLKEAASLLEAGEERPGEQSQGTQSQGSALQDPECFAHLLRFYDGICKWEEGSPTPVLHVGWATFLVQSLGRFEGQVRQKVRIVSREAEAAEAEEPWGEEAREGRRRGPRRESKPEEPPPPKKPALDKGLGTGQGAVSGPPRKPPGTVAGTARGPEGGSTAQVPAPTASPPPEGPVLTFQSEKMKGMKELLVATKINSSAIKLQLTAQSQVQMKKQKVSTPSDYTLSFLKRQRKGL
Procedure, shortened: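 HTRF: His6-menin (200 nM) and biotin-MLL-w.t. peptide (80 nM) preincubated 15 min, then compounds 1 hr at ambient, before Eu-cryptate anti-His (3.5 nM) and streptavidin-XL665 (10 nM) for 1 h; 50 mM Tris-HCl pH 7.5, 50 mM NaCl, 1 mM DTT, BSA.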
% is set by controls: 0 for no effect and ±100 for the full control effect; potency is the fitted concentration of half-maximal effect.

| SMILES | Potency | activity change, negative = inhibition |
| --- | --- | --- |
| CC1(C)CN=C(N2CCN(c3ncnc4sc5c(c34)CCCC5)CC2)S1 | 28.2 µM (active) | – |
| CCN(CCn1cccn1)Cc1ccccc1OCC(O)CN1CCc2ccccc2C1 (stereo not given) | – | -6.8% |
| O=C(O)CCC(=O)Nc1ccc(SSc2ccc(NC(=O)CCC(=O)O)cc2)cc1 | – | 7.72% [at 383 µM] |
| CNC[C@H](CC1CCCCC1)NC[C@H](Cc1ccccc1)NCCC12CC3CC(CC(C3)C1)C2 | 251 µM (active) | – |
| O=C(O)CSc1cc(NS(=O)(=O)c2ccc(Br)cc2)c2ccccc2c1O | 89.1 µM (active) | – |
| OC(c1ccccn1)(c1ccccn1)c1ccccn1 | – | -6.19% [at 383 µM] |
| COC(=O)c1cc(CNC(=O)CCCSc2ccccc2)ccc1OC | – | 3.68% |
| O=C(CSc1nnc(-c2c[nH]c3ccccc23)o1)c1ccc(-c2ccccc2)cc1 | – | -14.1% |
| O=C(NCC1CCCO1)c1ccc(OC2CCN(C(=O)C3CC3)CC2)cc1 (stereo not given) | – | 2.92% |
| COc1ccc(OC)c(C(c2c(C)[nH][nH]c2=O)c2c(C)[nH][nH]c2=O)c1 | – | -8.58% [at 383 µM] |
| CCN1C(=O)[C@@H]2C(C(=O)c3cnccn3)=NN[C@@H]2C1=O | – | 6.13% |
| Cc1c(CCOC(=O)CC23CC4CC(CC(C)(C4)C2)C3)sc[n+]1Cc1ccc([N+](=O)[O-])cc1 | – | -18.3% [at 383 µM] |
| C=C1CCC[C@]2(C)C[C@H]3OC(=O)C(CNCCN(CC)CC)[C@H]3CC12 (stereo not given in full) | – | 0.515% |
| CCNc1ccccc1CP(=O)(c1ccccc1)c1ccccc1O (stereo not given) | 89.1 µM (active) | – |
| CCc1nnc(NC(=O)C2(C)COC(c3ccc(OC)cc3)OC2)s1 (stereo not given) | – | -0.226% |
| COc1cc(OC)c2ccc(=O)oc2c1C(CCN1CCOCC1)c1ccc(N(C)C)cc1 (stereo not given) | – | -0.945% |
| O=C(CCN1CCN(c2ccc([N+](=O)[O-])cc2)CC1)c1ccc(Cl)cc1 | – | -5.98% [at 383 µM] |
| CCCNC(=O)c1ccc2c(=O)c(O)c(C)[nH]c2c1 | – | 1.6% |

| SMILES | Potency | activity change, negative = inhibition |
| --- | --- | --- |
| Cc1nc2oc3c(NCC4CCCO4)ncnc3c2c2c1COC(C)(C)C2 (stereo not given) | – | 11.4% |
| N#Cc1ccc(Cl)cc1NC(=O)CNCc1cccs1 | – | 5.39% |
| CCCC(c1nnnn1Cc1cccs1)N1CCN(C2CCCC2)CC1 (stereo not given) | – | -23.6% |
| CC(=O)c1c(O)cc(O)cc1CC(=O)O | – | 2.69% |
| O=C(c1cc(F)c(F)cc1Cl)N1CCN(c2ncccn2)CC1 | – | -3.58% |
| Nc1cccc2c1C(=O)N(C(=O)c1ccco1)C2=O | – | 13% |
| O=C(C1CCCN(Cc2cccc(Cl)c2)C1)N1CCCCC1 (stereo not given) | – | 1.08% |
| Cc1[nH]nc(-c2ccc(OCc3cnn(-c4ccccc4)c3)c(C)c2O)c1Oc1ccccc1 | – | -21.4% |
| CN(C)CCCOc1ccc2c(c1)Sc1ccccc1CC2=O | – | -10.1% |
| O=C(NC(=S)Nc1nc(-c2ccc(Br)cc2)cs1)c1cccnc1 | – | -24.2% |
| CN(C)c1ccc(N=Nc2ccc(C(=O)O)cc2)cc1 | – | 4.67% |
| C[C@H](NC(=O)c1cc2c(cn1)[nH]c1ccccc12)C(=O)O | 79.4 µM (active) | – |
| O=C(CSc1ccc(Cl)cc1)Nc1ccc(NC(=O)c2ccco2)cc1 | – | -28.2% |
| COc1cccc(-c2nn(-c3ccccc3)cc2/C=C\C(=O)c2cccs2)c1 | – | 3.61% |
| CCN1CCN(CC(=O)Nc2ccc(C(C)=O)cc2)CC1 | – | 0.507% |
| COc1ccc(-c2csc(NC(=O)c3cc(-c4cccs4)nc4ccccc34)n2)c(OC)c1 | – | -9.61% |
| CCCc1cc(=O)oc2c3c(c(Cl)cc12)OCN(CCCO)C3 | – | -14.5% [at 383 µM] |
